From PubChem BioAssay AID588579 (National Center for Advancing Translational Sciences (NCATS), 2011) come the findings set out here.

Where “and” joins values, the source holds several entries; their conditions need not be identical. Identical values can stand only once. Among all 400,000 compounds or so, about 2,200 (0.55%) were called active. A call without a number means that no potency is given here. Roughly 1% stayed inconclusive and do not appear here. This is one part of a sample in which actives are shown more often than they occur. Unmarked numbers belong to inactive results. The call rests on the fitted dose curve; in most records, active means well fitted inhibition curve with a large enough effect; inconclusive means small, poorly fitted or top-dose-only effect, or another doubt; inactive means no such curve, though single readings can be large or run the other way.
Potency means the concentration at half of the fitted maximal effect.

Sequence of DNA polymerase kappa (Homo sapiens) (Q9UBT6 whole entry, looked up): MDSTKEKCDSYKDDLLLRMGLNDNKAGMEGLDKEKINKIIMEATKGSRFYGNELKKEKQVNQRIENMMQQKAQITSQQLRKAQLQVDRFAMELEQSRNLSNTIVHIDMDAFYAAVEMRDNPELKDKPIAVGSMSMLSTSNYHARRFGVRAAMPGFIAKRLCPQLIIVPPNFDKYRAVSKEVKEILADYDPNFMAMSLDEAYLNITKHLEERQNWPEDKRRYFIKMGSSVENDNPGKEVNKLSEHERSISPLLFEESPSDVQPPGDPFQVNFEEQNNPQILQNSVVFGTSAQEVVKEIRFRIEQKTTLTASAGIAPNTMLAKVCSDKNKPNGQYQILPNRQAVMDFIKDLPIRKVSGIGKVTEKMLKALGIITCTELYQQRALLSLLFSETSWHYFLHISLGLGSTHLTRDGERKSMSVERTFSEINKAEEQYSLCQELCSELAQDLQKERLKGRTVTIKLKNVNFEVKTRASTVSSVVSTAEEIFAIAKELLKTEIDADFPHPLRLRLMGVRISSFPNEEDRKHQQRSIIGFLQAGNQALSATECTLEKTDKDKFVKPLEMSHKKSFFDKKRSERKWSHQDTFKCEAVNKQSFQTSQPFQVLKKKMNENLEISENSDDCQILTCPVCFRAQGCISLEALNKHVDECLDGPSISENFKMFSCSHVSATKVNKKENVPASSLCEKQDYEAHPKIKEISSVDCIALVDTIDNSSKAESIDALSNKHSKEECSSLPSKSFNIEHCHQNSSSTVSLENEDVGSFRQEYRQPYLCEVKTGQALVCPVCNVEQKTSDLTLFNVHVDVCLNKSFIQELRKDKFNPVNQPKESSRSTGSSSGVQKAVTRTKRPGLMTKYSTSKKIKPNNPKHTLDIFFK

This test concerns the target DNA polymerase kappa (Homo sapiens) (UniProt Q9UBT6). The test can be described thus: qHTS for Inhibitors of Polymerase Kappa. The conditions noted are these: purified Pol kappa, fluorescent DNA synthesis assay, 10 min; series mostly up to 107 µM. The procedure: The processing and repair of DNA interstrand crosslinks (ICL) in eukaryotic cells are extremely complex, potentially involving multiple DNA repair and damage tolerance pathways, including homologous recombination, nucleotide excision repair, translesion synthesis (TLS), and cell cycle checkpoints.
To that end, in a collaboration between the Oregon Health & Science University and the NIH Chemical Genomics Center a 1536-well high-throughput screen was developed. This fluorescent screen was assayed against the NIH Molecular Libraries Small Molecule Repository (MLSMR) to discover inhibitors of Pol Kappa.
NIH Chemical Genomics Center [NCGC]
NIH Molecular Libraries Probe Centers Network [MLPCN]
Assay Submitter (PI): Stephen Lloyd, Oregon Health & Science University
Three microliters of reagents (buffer in column 3 and 4 as negative control and 10 nM Pol kappa in columns 1, 2, and 5-48) were dispensed into a 1536-well black solid-bottom plate. Compounds (23 nL) were transferred via Kalypsys pin tool equipped with 1536-pin array. The plates were then incubated for 15 min at room temperature, and 1 uL substrate (50 nM final concentration) were then added to start the reaction and kinetically read twice at 0 min and 10 min on the Viewlux reader
For the compound `COc1ccc(NC(=O)CSc2nc3ccccc3[nH]2)cc1`, the Potency result was “inactive”.

On to `O=c1c(-c2ccc(F)cc2)nc2cnc(N3CCNCC3)nc2n1Cc1cccs1`, for which the Potency result was “inactive”.

For `CCOC(=O)c1ccc(-c2ccc(/C=C(\C#N)C(=O)Nc3ccc(OCC)cc3)o2)cc1`, the Potency entry is “inactive”.

In the case of `C=C1/C(=C\C=C2\CCCC3(C)C2CCC3C(C)/C=C/C(O)C2CC2)CC(O)CC1O` (configuration not stated), the Potency result was “inactive”.

Regarding `COc1ccc(CNc2ncnc3ccc(-c4cccnc4)cc23)c(OC)c1`, the Potency entry was “inactive”.

With `O=C(Nc1ccccc1C(F)(F)F)c1nc(S(=O)(=O)Cc2ccccc2F)ncc1Cl`, the Potency entry was “inactive”.

Regarding `Cc1ccc(-c2nn(-c3ccccc3)cc2/C=C2\SC(=S)N(CCCCCC(=O)O)C2=O)o1`, the Potency is 79.4 µM (active).

Consider `N#Cc1ccc[n+](CC(=O)c2ccc(O)c(O)c2)c1`, for which the Potency was 0.891 µM (active).

As to `Cc1nc2cnc(N3CCNCC3)nc2n(Cc2ccc(F)cc2)c1=O`, the Potency result was “inactive”.

For `O=C(c1ccco1)N1CCC2(CC1)CCN(c1ncccn1)CC2`, the activity, negative = inhibition is 4.69% [at 60.1 µM].

Turning to `CC1=C(/C=C/C(C)=C/C=C/C(C)=C/C=C/C=C(C)/C=C/C=C(C)/C=C/C(=O)[C@]2(C)C[C@@H](O)CC2(C)C)C(C)(C)C[C@H](O)C1`, the Potency result was “inactive”.

`N#Cc1ccc(CN2CCCC3(CCN(C(=O)c4ccco4)CC3)C2)cc1`: the Potency result was “inactive”.

Consider `CC1(C)CC(=O)c2cc(C(=O)NCc3ccccc3)c(=O)[nH]c2C1`, for which the Potency result is “inactive”.

Consider `C/C=C/C=N/NC(=O)c1ccncc1`, for which the activity, negative = inhibition was -3.32% [at 19.4 µM].

With `N#C/C(=C\c1ccc(O)c(O)c1)C(N)=O`, the Potency was 10 µM (active).

Turning to `CCOC(=O)C1CCCN(C(=O)c2ccc(CS(=O)(=O)c3ccc(Br)cc3)o2)C1` (configuration not stated), the Potency result is “inactive”.

For the compound `Cc1nc2cnc(Oc3cccc(Cl)c3)nc2n(C2CC2)c1=O`, the Potency result is “inactive”.

As to H-EHIPA-OH, the Potency entry was “inactive”.

In the case of `O=c1c(-c2ccc(F)c(F)c2)nc2cncnc2n1-c1ccccc1`, the activity, negative = inhibition was 6.33% [at 60.1 µM].

Consider `Cc1cccc(NC(=O)CSc2nc(-c3ccco3)cc(C(F)(F)F)n2)c1C`, for which the Potency result is “inactive”.

As for `Brc1ccc(C2=NCCC(c3ccccc3)O2)cc1` (configuration not stated), the Potency result is “inactive”.

Take `COCCn1c(=O)c(-c2ccc(OC)cc2)nc2cnc(Oc3cccc(Cl)c3)nc21`: the Potency result is “inactive”.

As to `COc1ccc(Oc2ncc3nc(C)c(=O)n(-c4ccccc4)c3n2)cc1`, the activity, negative = inhibition was -6.07% [at 60.1 µM].

As for `O=C1C[C@H]2C=CCc3cccc(c32)CN1Cc1ccccc1`, the Potency result was “inactive”.

`Cc1cccc(-c2nnc(SC(C)C(=O)Nc3ccccc3)n2C)c1` (configuration not stated): the Potency result is “inactive”.

Consider `CC(=O)c1cccc(Nc2ccc3cc(S(=O)(=O)N4CCC(C)CC4)ccc3n2)c1`, for which the Potency entry is “inactive”.

For `CCN1CCN(c2ccc(/C=C/c3ccnc4ccccc34)cc2)CC1`, the Potency result was “inactive”.

In the case of `CC(C)(C)OC(=O)N(Cc1ccco1)S(=O)(=O)c1ccccc1Br`, the Potency entry was “inactive”.

As for `Cn1cc(-c2nc3cnc(N4CCNCC4)nc3n(CCc3ccccc3)c2=O)c2ccccc21`, the Potency entry was “inactive”.

Take `O=C(c1cnccn1)N1CCC2(CCN(Cc3cc(C(F)(F)F)cc(C(F)(F)F)c3)CC2)CC1`: the Potency entry was “inactive”.

With `COc1ccc(Cc2nnc(NC(=O)Cc3cccs3)s2)cc1`, the Potency was 14.1 µM (active).

Turning to `C[C@@H]1O[C@@H](OC[C@H]2O[C@@H](Oc3c(-c4ccc(O)cc4)oc4cc(O)cc(O)c4c3=O)[C@H](O)[C@@H](O)[C@@H]2O)[C@H](O)[C@H](O)[C@H]1O`, the Potency result was “inactive”.

For `S=c1[nH]c(=S)c2n[nH]nc2[nH]1`, the Potency entry is “inactive”.

Turning to `CN1CCN(C(=O)c2cnn(-c3ccccc3)c2NC(=O)c2ccc([N+](=O)[O-])cc2)CC1`, the Potency entry is “inactive”.

Consider `CCOc1cccc(CC(=O)N2CCc3c([nH]c4ccccc34)C2c2ccc(F)cc2)c1OCC` (configuration not stated), for which the Potency result was “inactive”.

As to `CCN(C(=O)COC(=O)/C=C/c1nc2ccccc2s1)C1CCS(=O)(=O)C1` (configuration not stated), the Potency result is “inactive”.

As to `Oc1cc(O)c2c(c1)OC(c1ccc(O)c(O)c1)C(O)C2` (configuration not stated), the Potency is 3.16 µM (active).

For `C=CC(=O)c1ccc2ccccc2c1`, the activity, negative = inhibition was 7.32% [at 19.4 µM].

For `CN(C)CCNC(=O)c1ccc(Cl)c2cc3ccccc3nc12`, the Potency was 50.1 µM (active).

Consider `CN(C)c1ccc(/C=c2\[nH]c(=O)/c(=C/c3ccc(N(C)C)cc3)[nH]c2=O)cc1`, for which the Potency result was “inactive”.

On to `COc1cccc(Nc2ncc3ncc(=O)n(C4CC4)c3n2)c1`, for which the Potency result was “inactive”.

With `O=C(c1csnn1)N1CCC[C@@]2(CCN(c3cccc(-c4ccccc4)c3)C2)C1`, the Potency result was “inactive”.

For `CN(C)C(CNC(=O)CCCOc1ccccc1)c1ccco1` (configuration not stated), the Potency entry was “inactive”.

Regarding `COc1ccc(OC)c(NC(=O)/C=C/c2ccc(C)o2)c1`, the Potency result is “inactive”.

For `c1ccc(CSc2nnc(-c3ccco3)c(-c3ccco3)n2)cc1`, the Potency is 20 µM (active).

With `OCCC(O)CO` (configuration not stated), the Potency entry was “inactive”.

With `CC(C)c1ccc2c(c1)c(SC(C)(C)C)c(CC(C)(C)C(=O)O)n2Cc1ccc(Cl)cc1`, the Potency was 29.9 µM (active) and 79.4 µM (active).

In the case of `O=c1cc(-c2ccc(O)c(O)c2)oc2cccc(O)c12`, the Potency is 6.31 µM (active).

For `CCOc1ccc(C(=O)N2CCN(CCc3ccccn3)CC2)cc1`, the Potency entry was “inactive”.

Turning to `CCOc1ccc(NC(=O)Cn2c(C)ccc(C#N)c2=O)cc1`, the Potency entry is “inactive”.

Regarding `C=CC1=C(C(=O)O)N2C(=O)[C@@H](NC(=O)/C(=N\OCC(=O)O)c3csc(N)n3)[C@H]2SC1`, the Potency was 50.1 µM (active).

For the compound `CS(=O)(=O)N1CCC2(CCN(c3ccncc3)CC2)CC1`, the Potency entry is “inactive”.

In the case of `CN(Cc1ccco1)c1ncncc1-c1ccoc1`, the Potency result is “inactive”.

`Cc1nc2cnc(N3CCN(C)CC3)nc2n(CCC#N)c1=O`: the activity, negative = inhibition was 0.485% [at 60.1 µM].

`CC(C)c1ccc(Nc2nnc(SCC(=O)c3nnc(-c4ccccc4)o3)s2)cc1`: the Potency is 79.4 µM (active).

`COC1C[C@@H](O[C@@H]2C(C)C(=O)OC(C)C(C)C(O)C(C)C(=O)[C@@]3(CO3)CC(C)C(OC3OC(C)CC(N(C)C)C3O)C2C)OC(C)[C@@H]1O` (some centres not stated): the Potency entry is “inactive”.

`NC(=O)[C@H]1CC2(CC(c3cccc(NC(=O)[C@H]4CCC(=O)N4)c3)=NO2)CN1C(=O)c1ccccc1C(=O)c1ccccc1` (some centres not stated): the Potency entry is “inactive”.

Regarding `COc1ccc2[nH]c(C(=O)N/N=C/c3cc(OC)c(OC)c(OC)c3)cc2c1`, the Potency was 50.1 µM (active).

With `CCOCCOC(=O)C(C)Oc1ccc(Oc2ncc(C(F)(F)F)cc2Cl)cc1` (configuration not stated), the activity, negative = inhibition was 0.515% [at 60.1 µM].

Turning to `CN(C)c1cccc2ccccc12`, the Potency entry is “inactive”.

In the case of `CCC(CCC(C)C1CCC2C3CC=C4CC(O)CC[C@@]4(C)C3CC[C@@]12C)C(C)C` (some centres not stated), the activity, negative = inhibition was 8.1% [at 19.4 µM].

In the case of `CCOc1ccc(CNC(=O)c2cc(-c3ccc(Cl)s3)nc3ccccc23)cc1`, the Potency entry was “inactive”.

Take `CC(=O)c1ccc(S(=O)(=O)N2CCC(Oc3ccc(-n4cnnn4)cc3)CC2)cc1`: the Potency entry was “inactive”.

As to `CC(C)=CCC/C(C)=C/CC/C(C)=C/CC/C(C)=C/CO`, the Potency result is “inactive”.

`CCC(=O)Nc1cccc(C2=NOC3(C2)C[C@@H](C(N)=O)N(C(=O)c2cc([N+](=O)[O-])cc([N+](=O)[O-])c2C)C3)c1` (some centres not stated): the Potency entry is “inactive”.

For the compound `COC(=O)[C@@H]1CC2=CC(=O)CC[C@]2(C)[C@@]23O[C@@H]2C[C@@]2(C)[C@@H](CC[C@@]24CCC(=O)O4)[C@H]13`, the activity, negative = inhibition was -3.54% [at 60.1 µM].

Turning to `COc1cc(OC)c2c(c1Cl)OC1(C2=O)C(O)=CC(=O)CC1C` (configuration not stated), the Potency result is “inactive”.

Consider `O=S(=O)(c1cc(Cl)ccc1Cl)N1CCN(Cc2ccco2)CC1`, for which the Potency result is “inactive”.

With `COc1ccc(/C=C/C(=O)c2cc(Br)ccc(=O)c2O)cc1`, the Potency is 25.1 µM (active).

On to `COc1ccc(Cl)cc1NC(=O)CCS(=O)(=O)c1ccc(Br)cc1`, for which the Potency was 79.4 µM (active).

Take `CN1CCN(/[N+]([O-])=N/Oc2ccc([N+](=O)[O-])cc2[N+](=O)[O-])CC1`: the Potency entry is “inactive”.

For the compound `O=C(CSc1nc2ccccc2c(=O)[nH]1)Nc1nc(-c2ccc(Br)cc2)cs1`, the Potency is 20 µM (active).

With `Cc1ccccc1NC(=O)CN1C(=O)C(C)(C)c2ccccc21`, the activity, negative = inhibition is -11.7% [at 60.1 µM].

Consider `Oc1c(C(c2ccccc2Cl)N2CCOCC2)sc2nc(-c3ccco3)nn12` (configuration not stated), for which the Potency entry was “inactive”.

For the compound `Cc1ccc(/C=C/C(=O)OCC(=O)NCc2ccc(Cl)cc2)o1`, the Potency result was “inactive”.

Take `COc1c2c(cc3occ(-c4ccc5c(c4)OCO5)c(=O)c13)OC(C)(C)C=C2`: the Potency entry was “inactive”.

On to `CCOC(=O)C1CCN(C(c2ccc(F)cc2)c2sc3nc(-c4ccco4)nn3c2O)CC1` (configuration not stated), for which the Potency result was “inactive”.

Consider `COc1ccccc1C(=O)N/C(=C/c1ccco1)C(=O)Nc1ccc(C(=O)O)cc1`, for which the Potency is 50.1 µM (active).

Turning to `COc1ccc(CCC(=O)c2c(O)cc(OC3OC(CO)C(O)C(O)C3O[C@@H]3OC(C)C(O)C(O)C3O)cc2O)cc1O` (some centres not stated), the Potency result is “inactive”.

For `C=C1C(=O)C23C(O)C1CCC2[C@]12COC3(O)C(O)C1C(C)(C)CC[C@H]2O` (some centres not stated), the Potency result is “inactive”.

For `O=[N+]([O-])c1ccc(/C=C/c2ccc3cccnc3c2)cc1`, the Potency result was “inactive”.

As for `Cc1cccc(NC(=O)COC(=O)c2ccccc2OCc2cccc(Br)c2)c1`, the Potency entry was “inactive”.
